The supplement of paper PMC13392028
Whole data set: some 4,100 sequences, median “RBNS R-value (6-mer enrichment in protein-bound RNA vs input library)” near 0.99, cut for the highest 2% near 1.4. The sample as a whole holds a higher share of the highest values than the screen did.

Test system: PfIESI-1 RRM domain (Plasmodium falciparum ortholog aa 875-1232, GST fusion)
Assay: RBNS R-value (6-mer enrichment in protein-bound RNA vs input library) (ratio); higher = stronger binding preference; the methods of the paper give 50 / 100 / 500 nM protein instead
Procedure: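 RNA Bind-n-Seq: recombinant GST-tagged IESI-1 RRM domain was incubated at room temperature with a random 40-nt in vitro transcribed RNA library at 250, 500 or 1000 nM protein. Bound RNA was pulled down on glutathione beads and sequenced. R-value is the enrichment of each 6-mer in the bound RNA relative to the input library. Each 6-mer sits inside the random 40-mer context, not as an isolated oligo. Values are replicate 1 only.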

Sequence	RBNS R-value (protein concentration: 250 nM)	RBNS R-value (protein concentration: 500 nM)	RBNS R-value (protein concentration: 1000 nM)
AGCUGU	0.94	0.939	0.951
AAAGGG	1.07	1.12	1.12
UUCUCC	0.999	0.954	0.96
UCGAUA	0.937	0.932	0.928
CCAAAU	0.978	1.04	0.995
GAGCGU	0.994	0.96	0.986
AAACGG	1.06	1.07	1.08
UUGAUA	1.72	1.92	1.6
UGAUGG	2.48	2.56	1.9
AAUGAA	0.954	1.1	1.03
UAUGGC	1.09	1.06	0.988
CUUGAU	2.01	2.15	1.74
UUUUGU	0.909	0.927	0.922
CCGAUG	1.38	1.35	1.29
GGAUGC	1.04	0.968	1.07
UGACAC	1.39	1.32	1.3
GGUGAU	1.33	1.4	1.28
CGAAAA	1.17	1.28	1.23
CAAAUC	0.911	0.973	0.983
GUGAUA	1.31	1.43	1.28
CUUUGA	1.35	1.41	1.26
UCCACU	0.991	0.933	0.95
CUCGAG	1.38	1.28	1.27

Sequence	RBNS R-value (protein concentration: 250 nM)	RBNS R-value (protein concentration: 500 nM)	RBNS R-value (protein concentration: 1000 nM)
UGAUCC	1.38	1.38	1.26
UGCUAU	0.951	0.947	0.896
ACCUGC	1.09	1.03	1.07
UUCUAC	0.96	0.873	0.911
CAGUAA	0.864	0.913	0.866
GCCGAG	1.23	1.16	1.2
ACUUGA	1.42	1.46	1.34
GCGAAU	1.01	1.07	1.04
UUUUGC	1.06	1.04	1.02
AUUCUU	1.04	1.06	1.02
GGAUGA	1.23	1.25	1.17
GUCCUC	0.918	0.874	0.925
AGAUGC	1.18	1.17	1.14
UGGCAU	1.09	1.07	1.06
AAAUAA	0.785	0.993	0.847
UCAUAC	0.811	0.758	0.768
CCUCCC	1.06	0.981	1.04
CAUUUA	0.761	0.749	0.752
CAGAAU	1.12	1.18	1.15
AUGAGC	1.14	1.16	1.1
ACCCGU	1.24	1.12	1.19
GAUUAC	1.36	1.48	1.29
UGGAGC	1.03	1	1.02

Sequence	RBNS R-value (protein concentration: 250 nM)	RBNS R-value (protein concentration: 500 nM)	RBNS R-value (protein concentration: 1000 nM)
GGAUAU	0.937	0.921	0.959
GAUAAC	1.16	1.26	1.15
AUGAUG	3.17	3.42	2.39
ACACCA	1.16	1.1	1.1
GGGAGU	1.1	1.05	1.09
GCCUCA	0.982	0.946	1.02
GAGUGC	1.09	1.01	1.04
CGUGAG	0.982	0.993	1.05
UAGAUG	1.1	1.17	1.07
GUCAAG	0.874	0.904	0.946
GGGACU	1	0.984	1.02
CAAUGA	1.34	1.41	1.24
UGCAAG	0.989	1.01	1.03
GAACUG	1.07	1.11	1.11
UUGACU	1.07	1.06	1.05
GAUCGC	0.972	0.958	0.975
CCGAGC	1.29	1.16	1.24
UACCGG	0.983	0.914	0.955
UGAUUA	2.21	2.58	1.94
CUCAGG	1.03	1.04	1.09
CCCGAG	1.66	1.29	1.45
UGUGAG	0.948	1	1.06
AUUGAG	1.07	1.1	1.04

Sequence	RBNS R-value (protein concentration: 250 nM)	RBNS R-value (protein concentration: 500 nM)	RBNS R-value (protein concentration: 1000 nM)
UAUUCA	0.803	0.794	0.796
CCGAGA	1.59	1.4	1.41
UAUGAA	0.854	0.932	0.895
GGGGUG	1.1	1.02	1.07
GUAACA	0.845	0.924	0.87
ACCCGG	1.44	1.25	1.32
CCCUGU	0.962	0.898	0.981
CUCACC	1.06	0.994	1.04
UCCGUC	0.938	0.878	0.944
CUGAUC	1.29	1.27	1.2
GGAUUG	1.02	1.02	1.02
CGAUAC	1.04	1.03	1.02
CCUUGG	1.13	1.03	1.12
CAGGCA	1.07	1.06	1.07
UACAAA	0.828	0.904	0.843
CGAUAA	0.968	1.04	0.996
GCCAAA	1.06	1.08	1.1
UCUGAA	0.982	1.05	1.03
GAUGGU	1.18	1.23	1.13
CGCGAU	1.17	1.15	1.13
UACCCA	1.07	1.01	1.01
GGAUCC	1.04	0.978	1.05
UCUCGA	1.01	1	1.04

Sequence	RBNS R-value (protein concentration: 250 nM)	RBNS R-value (protein concentration: 500 nM)	RBNS R-value (protein concentration: 1000 nM)
UAUGCC	0.946	0.891	0.903
CCCGCU	1.09	0.999	1.04
GCAUGC	1.01	0.974	1
CAUGUC	0.881	0.88	0.921
CUUUGU	0.825	0.805	0.863
GUAAUA	0.77	0.864	0.803
UUCGCC	1.06	0.992	1.03
CGGAUG	1.03	0.978	1.02
UGUCAG	0.921	0.924	0.976
CCCAGG	1.27	1.21	1.27
CAUGUU	0.853	0.856	0.878
UAUAGC	0.876	0.87	0.833
CAUUCC	1.04	0.997	1.05
GAAUAC	0.992	1.04	0.993
CCACAA	0.988	0.991	1
CUUUUU	0.934	0.932	0.919
GACGAG	1.12	1.13	1.11
CAUCUC	0.925	0.891	0.96
UGAUGU	2.5	2.78	2.1
AGAUAG	0.998	1.07	1.04
AAUUCA	0.972	1.06	0.981
UUGGGU	0.975	0.933	0.982
CCCGGG	1.56	1.3	1.42

Sequence	RBNS R-value (protein concentration: 250 nM)	RBNS R-value (protein concentration: 500 nM)	RBNS R-value (protein concentration: 1000 nM)
ACUAGG	0.943	0.956	0.957
UCGGGU	0.945	0.901	1.01
GAAAAC	1.2	1.32	1.24
UGAUCA	1.2	1.26	1.17
UAUUCU	0.875	0.813	0.832
CUCCUU	0.894	0.809	0.869
GCUUGC	1.01	0.943	0.985
GCACCC	1.5	1.26	1.33
AUGAUU	2.75	3	2.19
AAAUAG	0.904	1.06	0.986
GCCCGC	1.24	1.09	1.2
ACGCCU	1.07	0.995	1.03
GCACCU	1.21	1.11	1.13
CAUUGA	1.33	1.37	1.22
UCUGAG	1.12	1.1	1.14
GAUUGC	1.7	1.68	1.42
AAUUCU	1.01	1.07	1.06
CCCGAA	1.44	1.33	1.35
AGUGAU	1.55	1.73	1.44
UAUUGG	0.864	0.848	0.873
CGAUUC	1.25	1.25	1.2
GUAGCC	1.03	0.977	1.02
UAUGUC	0.791	0.772	0.81

Sequence	RBNS R-value (protein concentration: 250 nM)	RBNS R-value (protein concentration: 500 nM)	RBNS R-value (protein concentration: 1000 nM)
ACACCC	1.53	1.28	1.33
CGAGAG	1.29	1.22	1.27
GCUGAG	1.09	1.07	1.1
GACUAA	0.913	0.983	0.945
UGAGAG	1.18	1.16	1.19
UUAGAA	0.943	1.05	0.999
AAUUUU	0.989	1.08	1.03
AUCUGA	1.24	1.3	1.19
CGUAAA	0.871	0.956	0.929
GGUGAG	1.02	1.02	1.02
GUGAGA	1.02	1.08	1.1
AGAUGU	1.06	1.13	1.05
CCACGA	1.17	1.13	1.15
UUCGAG	1.1	1.12	1.14
CAUUUC	0.964	0.947	0.999
GUGAUU	1.83	2.01	1.61
CGGGGU	1.06	1.04	1.07
GAUUAA	1.24	1.42	1.2
CCUGAU	1.99	2.08	1.66
UAUGCG	0.899	0.892	0.894
ACACCG	1.17	1.12	1.15
CCUCUA	0.848	0.783	0.823
AGAUGG	1.12	1.14	1.14

Sequence	RBNS R-value (protein concentration: 250 nM)	RBNS R-value (protein concentration: 500 nM)	RBNS R-value (protein concentration: 1000 nM)
GGUACC	1.07	1	1.08
CUGAUA	1.57	1.71	1.43
AGAAUA	1.03	1.18	1.1
CACCCC	1.3	1.16	1.24
ACCCGA	1.63	1.36	1.4
GCACCG	1.14	1.09	1.14
UGAUUC	2.44	2.61	1.97
GCAUGA	1.41	1.43	1.27
GCUUGU	0.92	0.92	0.939
UGUGAU	1.55	1.73	1.39
CUAGAG	1.1	1.1	1.09
UGAUUG	2.38	2.42	1.85
AUGAUC	1.38	1.42	1.24
UCGGGG	1.04	0.984	1.05
AAUUAG	0.847	0.908	0.88
AGAAAA	1.27	1.48	1.35
GGAUUU	1.03	1.02	1.02
UAAAUA	0.769	0.893	0.797
ACACCU	1.23	1.16	1.12
AUGCGU	0.924	0.929	0.959
GCGCGA	1.1	1.12	1.11
UAGCUA	0.902	0.926	0.903
CCUUGU	0.991	0.946	0.954
